Source: PubChem BioAssay (Tox21)
Where “and” joins values, the source holds several entries; their conditions need not be identical. Equal entries are not always repeated. Inconclusive results are not listed. More than one record can exist for a structure, and the calls need not agree. Calls of active or inactive are those of the source. Unless noted, calls come from the whole dose curve; as a rule, active = well fitted curve in the direction sought with a large enough effect in the repeat runs; inconclusive = weak or mixed curves; inactive = no such curve, though single readings can be large; an effect the other way counts as inactive or inconclusive.

Key:
[1] = qHTS assay to identify small molecule antagonists of the vitamin D receptor (VDR) signaling pathway - cell viability counter screen (AID 743225); note: nearly all actives have a fitted effect of over 50% in size
Method in brief: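 Cells (VDR-UAS-bla HEK 293T) are plated, rested 4 h at 37C, dosed with compound and 3 nM final 1-alpha,25-dihydroxy vitamin D3, and incubated 16 h. Viability is taken from CellTiter-Glo luminescence in the reporter wells.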

[2] = qHTS assay to identify small molecule agonists of the NFkB signaling pathway (AID 1159509; active = well fitted curve in the direction sought with a large enough effect in the signal ratio in the repeat runs, not every such curve was filed as active; the % refers to the signal ratio; note: series mostly up to about 61 µM)
Method in brief: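 Agonist activity was read as beta-lactamase-driven FRET change (460 and 530 nm emission, 405 nm excitation) following 1.5 hr substrate loading at room temperature. Beforehand, ME-180 NFkB-bla reporter cells were treated with compounds for 5 hr at 37 C.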

[3] = qHTS assay to identify small molecule agonists of the NFkB signaling pathway - cell viability counter screen (AID 1159515; calls by dose curve; note: series mostly up to about 61 µM; nearly all actives have a fitted effect of over 55% in size)
Method in brief: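 Parallel cytotoxicity counter screen in ME-180 cells carrying an NFkB-response-element beta-lactamase reporter, 2,000 cells/well. Compound exposure lasted 5 hr at 37 C, 5% CO2. Cell viability was quantified by CellTiter-Glo luminescence.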

[4] = qHTS assay to identify small molecule agonists of the endoplasmic reticulum stress response signaling pathway (AID 1159516; active = well fitted activation curve with a large enough effect in the signal ratio in the repeat runs, not every such curve was filed as active; the % refers to the signal ratio)
Method in brief: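 Using a HeLa line with an ESRE-driven beta-lactamase gene, agonist activity was measured by FRET substrate fluorescence (460 and 530 nm emission) after cells were treated with compounds for 5 hr at 37 C and 5% CO2.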

[5] = qHTS assay to identify small molecule agonists of the endoplasmic reticulum stress response signaling pathway - cell viability counter screen (AID 1159517; calls by dose curve;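 note: HeLa cells carrying an ER stress response element beta-lactamase reporter; series mostly up to about 61 µM; nearly all actives have a fitted effect of over 50% in size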)
Method in brief: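 Cpd-treated ESRE-bla HeLa (5 hr, 37 C) → LiveBLAzer 2 hr RT → CellTiter-Glo 30 min RT → luminescence.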

[6] = qHTS assay to identify small molecule antagonists of the retinoid-related orphan receptor gamma (ROR-gamma) signaling pathway - cell viability counter screen (AID 1159520); note: nearly all actives have a fitted effect of over 50% in size
Method in brief: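 Tet-on ROR gamma CHO cells (1,000/well) were plated 4 hr, given compounds in DMSO for 2 hr at 37 C, then induced with 1 uM final doxycycline for 16 hr. Viability was read as ATP by CellTiter-Glo luminescence after 30 min.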

[7] = biological target: Nuclear receptor ROR-gamma (Homo sapiens) (UniProt P51449); assay: qHTS assay to identify small molecule antagonists of the retinoid-related orphan receptor gamma (ROR-gamma) signaling pathway (AID 1159521;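 note: CHO cells with doxycycline inducible ROR-gamma driving an RORE luciferase reporter; top concentration of the series differs between compounds; nearly all actives have a fitted effect of over 50% in size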)
Method in brief: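 RORγ antagonism is scored from reduced reporter luminescence in Tet-on CHO cells. Induction used 1 uM final doxycycline hyclate for 16 h at 37 C, following a 2 h compound exposure.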

[8] = qHTS assay to identify small molecule agonists of the AP-1 signaling pathway - cell viability counter screen (AID 1159525; calls by dose curve; note: nearly all actives have a fitted effect of over 55% in size)
Method in brief: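 Each titration point was normalised to DMSO and tetra n-octyl ammonium bromide controls. The read was Cell Titer Glo luminescence after 30 min at RT, following 5 h compound exposure of ME-180 AP-1-bla cells at 37 °C.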

[9] = qHTS assay to identify small molecule agonists of the AP-1 signaling pathway (AID 1159526; calls by dose curve)
[10] = biological target: Retinoic acid receptor RXR-alpha (Homo sapiens) (UniProt P19793); assay: qHTS assay to identify small molecule agonists of the RXR signaling pathway (AID 1159527; calls by dose curve; note: nearly all actives have a fitted effect of over 35% in size; note: potency is the fitted concentration of half-maximal effect)
Chain of Retinoic acid receptor RXR-alpha (Homo sapiens) (P19793 whole entry, looked up): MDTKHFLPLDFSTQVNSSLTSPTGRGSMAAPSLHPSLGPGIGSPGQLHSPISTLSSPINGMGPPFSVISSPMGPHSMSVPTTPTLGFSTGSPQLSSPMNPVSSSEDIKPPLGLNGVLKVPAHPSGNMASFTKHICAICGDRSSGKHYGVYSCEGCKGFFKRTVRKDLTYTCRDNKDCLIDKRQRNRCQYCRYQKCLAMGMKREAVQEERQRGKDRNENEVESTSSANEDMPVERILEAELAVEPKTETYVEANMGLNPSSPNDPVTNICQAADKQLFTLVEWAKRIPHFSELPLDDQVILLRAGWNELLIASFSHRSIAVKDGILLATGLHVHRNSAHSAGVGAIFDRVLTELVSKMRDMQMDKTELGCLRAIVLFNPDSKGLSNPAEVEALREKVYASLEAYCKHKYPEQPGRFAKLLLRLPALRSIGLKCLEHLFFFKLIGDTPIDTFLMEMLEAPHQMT
Method in brief: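 qHTS of the Tox21 10K library in GeneBLAzer RXR-alpha HEK 293T cells carrying a beta-lactamase reporter […]; 16 hr treatment, 9-cis retinoic acid as agonist control, FRET read-out.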

[11] = qHTS assay to identify small molecule antagonists of the retinoid acid receptor (RAR) signaling pathway - cell viability counter screen (AID 1159551); note: nearly all actives have a fitted effect of over 35% in size
Method in brief: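 ATP-based viability, C3RL4 cells, 6 h at 37 C with 1 uM final retinol co-added after compound; luminescence read 30 min post CellTiter-Glo, RT.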

[12] = qHTS assay to identify small molecule antagonists of the retinoic acid receptor (RAR) signaling pathway (AID 1159552; note: nearly all actives have a fitted effect of over 50% in size)
Method in brief: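 Quantitative HTS in C3RL4 RARE-luciferase reporter cells. Compounds were added with 1 uM (final) retinol; luminescence was read after 6 hr.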

[13] = qHTS assay to identify small molecule agonists of the retinoic acid receptor (RAR) signaling pathway (AID 1159553); note: potency is the fitted concentration of half-maximal effect
Method in brief: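 Quantitative high-throughput format: the Tox21 10K library was tested on C3RL4 RARE-luciferase cells for 6 hr at 37 C and 5% CO2, with luminescence measured after a 30 min room-temperature reagent step.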

[14] = qHTS assay to identify small molecule agonists of the RXR signaling pathway - cell viability counter screen (AID 1159529)
Method in brief: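 Cell viability is measured by CellTiter-Glo luminescence, 30 min at room temperature, in wells already read for beta-lactamase. Engineered HEK 293T cells (RXR-alpha-UAS-bla) are dosed 16 hr at 37 C. Tetraoctyl ammonium bromide serves as positive control.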

[15] = qHTS assay to identify small molecule agonists of the vitamin D receptor (VDR) signaling pathway - cell viability counter screen (AID 743224)
Method in brief: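 Compounds were pin-transferred onto VDR-bla cells plated 4 h earlier; following 16 h incubation at 37C, cell viability was quantified by CellTiter-Glo luminescence after 30 min at room temperature.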

[16] = qHTS assay to identify small molecule antagonists of the estrogen related receptor (ERR) signaling pathway - cell viability counter screen (AID 1224818);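 note: series mostly up to about 46 µM; viability measured after 17.5 h of compound exposure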
Method in brief: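 Quantitative high-throughput viability counter screen in ERR cells. Compounds (DMSO) incubated 17.5 h at 37 C; read-out was CellTiter-Fluor fluorescence.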

[17] = qHTS assay to identify small molecule antagonists of the estrogen related receptor (ERR) signaling pathway (AID 1224819)
Method in brief: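 ERR reporter cell line (NTP) plated at 2,000 cells/well, settled 6 h at 37C/5% CO2, then exposed to LOPAC compounds for 18 h at 37C. One-Glo luciferase luminescence read after 30 min at room temperature.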

[18] = qHTS assay to identify small molecule agonists of the estrogen related receptor (ERR) signaling pathway (AID 1224820)
Method in brief: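 After 6 h plating (2,000 cells/well) and 18 h compound treatment at 37 C, ERR cells were lysed with One-Glo and luminescence read after 30 min at room temperature.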

[19] = test system: estrogen-related receptor alpha (ERRalpha) with PGC-1alpha coactivator, human; assay: qHTS assay to identify small molecule antagonists of the estrogen related receptor signaling pathway with the pleiotropic PPARgamma coactivator (PGC) (AID 1224821; calls by dose curve)
Method in brief: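 Luminescence from One-Glo luciferase reagent (30 min, room temperature) measured after 18 h compound treatment at 37 °C. Cells carry the PGC/ERR reporter and were seeded 6 h prior to dosing.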

[20] = qHTS assay to identify small molecule antagonists of the estrogen related receptor signaling pathway with the pleiotropic PPARgamma coactivator (PGC) cell viability counter screen (AID 1224822; note: series mostly up to about 46 µM)
Method in brief: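 Cytotoxicity in the PGC/ERR cell line is assessed with CellTiter-Fluor, read as fluorescence intensity 30 min after reagent addition, following 17.5 h compound treatment at 37 C.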

Measured: Potency

CSc1nnc(C(C)(C)C)c(=O)n1N
not listed: [14] | [15] | [16] | [17] | [18] | [19] | [20]
inactive: all other assays above

CNc1cnn(-c2cccc(C(F)(F)F)c2)c(=O)c1Cl
active: [13] 4.17 µM and 5.45 µM
not listed: [14] | [15] | [16] | [17] | [18] | [19] | [20]
inactive: all other assays above

ClC(Cl)c1ccccc1
not listed: [5] | [15] | [16] | [17] | [18] | [19] | [20]
inactive: all other assays above

C/C=C/c1ccc2c(c1)OCO2
not listed: [14] | [16] | [17] | [18] | [19] | [20]
inactive: all other assays above

O=[N+]([O-])c1ccc(Cl)c(Cl)c1
not listed: [5] | [16] | [17] | [18] | [19] | [20]
inactive: all other assays above

CN(C)CCC#N
not listed: [5] | [15] | [16] | [17] | [18] | [19] | [20]
inactive: all other assays above

O=C(O)CCCc1ccc(N(CCCl)CCCl)cc1
inactive: [1] | [2] | [3] | [4] | [5] | [8] | [9] | [10] | [14] | [11]

CC(C)c1cccc(C(C)C)c1O
not listed: [14] | [15]
inactive: all other assays above

CCNc1nc(Cl)nc(NC(C)C)n1
not listed: [12] | [13] | [14] | [16] | [17] | [18] | [19] | [20]
inactive: all other assays above

CNC(=O)O/N=C/C(C)(C)S(C)=O (stereo not given)
not listed: [14] | [16] | [17] | [18] | [19] | [20]
inactive: all other assays above

CNCC(O)c1ccc(O)cc1 (stereo not given)
not listed: [5]
inactive: all other assays above

C=CCN=C=S
not listed: [5] | [16] | [17] | [18] | [19] | [20]
inactive: all other assays above

CCCCCCCCCCCCCCCCCC(=O)O
not listed: [7] | [15] | [16] | [17] | [18] | [19] | [20]
inactive: all other assays above

CCOP(=S)(OCC)Oc1cc(C)nc(C(C)C)n1
inactive: [1] | [2] | [3] | [4] | [5] | [6] | [7] | [8] | [9] | [10] | [11]

COS(=O)(=O)OC
not listed: [14] | [16] | [17] | [18] | [19] | [20]
inactive: all other assays above

c1ccc2c(c1)CCCC2
not listed: [12] | [13] | [14] | [16] | [17] | [18] | [19] | [20]
inactive: all other assays above

OCc1ccco1
inactive and 5.49 µM (active): [10]
not listed: [12] | [13] | [14] | [16] | [17] | [18] | [19] | [20]
inactive: all other assays above

CN(C)C(=O)Nc1cccc(C(F)(F)F)c1
not listed: [14] | [16] | [17] | [18] | [19] | [20]
inactive: all other assays above

Oc1c(Br)cc(Br)cc1Br
not listed: [5] | [15] | [16] | [17] | [18] | [19] | [20]
inactive: all other assays above

N#Cc1cccc(C#N)c1
not listed: [5] | [16] | [17] | [18] | [19] | [20]
inactive: all other assays above
